Test [1] deals with Gonadotropin-releasing hormone receptor (Homo sapiens) (UniProt P30968). Put plainly: Human gonadotropin-releasing hormone receptor (GnRHR) small molecule agonists, calcium flux assay in GnRHR-HEK293 cells (AID 1920063). Note: nearly all actives have a fitted effect of over 35% in size. In a few lines:
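Compounds dissolved in DMSO are pin-transferred onto dye-loaded GnRHR-HEK293 cells, which were seeded 18 h before at 37 C/5% CO2. Calcium signal is read as fluorescence intensity at 1 s intervals for 3 min.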

For test [2], the target named is KiSS-1 receptor (Homo sapiens) (UniProt Q969F8). Put plainly: Human kisspeptin (KISS1R) small molecule agonists, calcium flux assay in KISS1R-HEK293 cells (AID 1920064; active = well fitted activation curve with a large enough effect in the repeat runs). The procedure, abridged:
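Cell line: HEK293, stable human KISS1R. Dye loading 1 h at 37 C after 18 h culture. Read: kinetic fluorescence, 480/540 nm, 3 min at 1 s intervals.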

Test [3] in a line: G protein-coupled receptor (GPCR) small molecule agonists, calcium flux assay: HEK293 wild type cell line counter screen (AID 1920065). The procedure, abridged:
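Tox21 10K compounds, 15 concentrations each in triplicate, pin-transferred in DMSO onto dye-loaded cells; kinetic read at 480/540 nm for 3 min, 1 s intervals.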
In general terms: A change in cytosolic calcium serves as a functional read-out for many receptors and channels.

The nature of test [4]: p53 small molecule agonists, cell-based qHTS assay: qHTS cell viability counter screen (AID 1963581). Note: nearly all actives have a fitted effect of over 45% in size. The procedure, abridged: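 ATP content measured by luminescence in HCT-116 p53RE-bla cells treated 16 h at 37 C, same wells as the reporter screen.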
Background: Quantitative high-throughput screening tests each substance at several concentrations.

A short description of test [5]: p53 small molecule agonists, cell-based qHTS assay (AID 1963582; active = well fitted activation curve with a large enough effect in the signal ratio in the repeat runs, not every such curve was filed as active; the % refers to the signal ratio). In a few lines:
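16 h compound exposure (37 C) of p53 response element–bla cells, preceded by 5 h recovery at 37 C/5% CO2; read-out via LiveBLAzer B/G FRET substrate, 2 h RT, fluorescence intensity.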

Test [6] can be described thus: cAMP Responsive Elements (CRE) small molecule agonists, cell-based qHTS assay (AID 1963590). The procedure, abridged:
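HEK 293T cells stably bearing CRE-bla were plated at 2,000 cells per well and rested 18 h. Compounds, positive controls or DMSO were added for 3 h at 37 C. LiveBLAzer B/G substrate was then loaded for 2 h at room temperature.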

The nature of test [7]: cAMP Responsive Elements (CRE) small molecule antagonists, cell-based qHTS assay (AID 1963591; active = well fitted inhibition curve with a large enough effect in the signal ratio in the repeat runs, not every such curve was filed as active; the % refers to the signal ratio). In a few lines:
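First, CRE-bla HEK293T cells settled 18 h at 37 C. Next, compound and 0.25 uM final NKH477 were applied for 3 h. Last, LiveBLAzer B/G substrate was loaded for 2 h at room temperature.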

The target in test [8] is Beta-2 adrenergic receptor (Homo sapiens) (UniProt P07550). Briefly: Adrenergic beta2 receptor (ADRB2) small molecule antagonists, cell-based qHTS assay (AID 1963592). Note: series mostly up to about 92 µM; nearly all actives have a fitted effect of over 50% in size. In a few lines: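 Assay format: CHO-ADRB2 cells, 18-20hr seeding at 37C/5% CO2, then compound plus 1nM isoproterenol agonist mix for 0.5hr RT. Homogeneous time-resolved fluorescence cAMP detection after 1hr, expressed as 665/615 nm ratio.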

Test [9] has the same target. Briefly: Adrenergic beta2 receptor (ADRB2) small molecule agonists, cell-based qHTS assay (AID 1963593).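 Note: CHO cells stably overexpressing human ADRB2.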 The procedure, abridged:
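CHO cells stably over-expressing ADRB2 were plated overnight at 37C, then dosed with compounds plus a stimulation mix containing 100uM IBMX and 25uM Ro-20-1724 for 0.5hr at room temperature. cAMP was measured by HTRF competition, 1hr.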

In test [10] the target is 5-hydroxytryptamine receptor 2A (Homo sapiens) (UniProt P28223). Briefly: 5-hydroxytryptamine receptor 2A (HTR2A) small molecule antagonists, cell-based qHTS assay (AID 1963586). Note: nearly all actives have a fitted effect of over 45% in size. Note: potency is the fitted concentration of half-maximal effect. The procedure, abridged: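 CHO cells stably expressing human HTR2A were plated for 18 h at 37 C, then loaded with calcium dye for 1 h. Compounds were preincubated 5 min at room temperature before DOI (4 nM solution) was added. Kinetic fluorescence was read for 3 min.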

Test [11] has the same target. Briefly: 5-hydroxytryptamine receptor 2A (HTR2A) small molecule agonists, cell-based qHTS assay (AID 1963587). Note: nearly all actives have a fitted effect of over 30% in size. The procedure, abridged:
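CHO cells stably expressing human HTR2A, plated 18 h, loaded with calcium dye 1 h at 37 C. Agonist mode: compounds added and intracellular calcium fluorescence recorded kinetically for 2 min at 1 sec intervals.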

Test [12] addresses Muscarinic acetylcholine receptor M1 (Homo sapiens) (UniProt P11229). Briefly: Cholinergic receptor muscarinic 1 (CHRM1) small molecule antagonists, cell-based qHTS assay (AID 1963588). Note: nearly all actives have a fitted effect of over 40% in size. Note: potency is the fitted concentration of half-maximal effect. The procedure, abridged:
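Compounds were tested at 15 concentrations in three independent runs. Dye-loaded CHRM1-CHO cells were exposed 5 min at room temperature before stimulation by acetylcholine added at 50nM. Intracellular calcium was read kinetically on FDSS for 3 min.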

Test [13] has the same target. Briefly: Cholinergic receptor muscarinic 1 (CHRM1) small molecule agonists, cell-based qHTS assay (AID 1963589). Note: nearly all actives have a fitted effect of over 35% in size. In a few lines:
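Homogeneous fluorescence calcium flux, agonist mode. Human M1-expressing CHO cells; compound dosed at 15 concentrations, three independent runs; signal sampled every 1 sec.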

Test [14] has as its target D(2) dopamine receptor (Homo sapiens) (UniProt P14416). Put plainly: Dopamine D2 receptor (DRD2) small molecule antagonists, cell-based qHTS assay (AID 1963595; active = well fitted inhibition curve with a large enough effect in the signal ratio in the repeat runs, with a control signal flat; the % refers to the signal ratio; note: potency is the fitted concentration of half-maximal effect). The procedure, abridged: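 Readout: HTRF cAMP, cAMP-d2 competing with cellular cAMP for anti-cAMP cryptate, read after 1 h. Cells: DRD2-HEK293. Conditions: 0.1 mM Ro20-1724, 12 nM quinpirole, 200 nM NKH477, 30 min RT.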

The target is the same in test [15]. Put plainly: Dopamine D2 receptor (DRD2) small molecule agonists, cell-based qHTS assay (AID 1963594). Note: nearly all actives have a fitted effect of over 35% in size. Note: potency is the fitted concentration of half-maximal effect. In a few lines: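 HEK293 cells stably expressing human DRD2, pre-treated with PDE inhibitor Ro20-1724 (0.1 mM final) and compound 10 min at room temperature, then stimulated with NKH477 (200nM […]) for 30 min. cAMP read by HTRF (665/620 nm).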
The nature of test [16]: p53 small molecule agonists, cell-based qHTS assay with human liver microsomes (AID 1963577).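 Note: p53 response element beta-lactamase reporter cells with liver microsomes plus NADPH.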 In a few lines:
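With metabolic activation: human liver microsomes (0.5 mg/mL final) plus NADPH (0.5 mg/mL final) added alongside compounds to p53RE-bla cells; 16 h 37 C exposure; beta-lactamase read by LiveBLAzer fluorescence.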

Test [17] is described as follows: p53 small molecule agonists, cell-based qHTS assay with human liver microsomes: qHTS cell viability counter screen (AID 1963579). Note: nearly all actives have a fitted effect of over 45% in size. In a few lines: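 Metabolic activation used human liver microsomes and NADPH, both 0.5 mg/mL final, over 16 hours at 37 C on p53RE-bla cells (4,000/well). Cytotoxicity measured by CellTiter-Glo luminescence, 30 min at room temperature.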

A short description of test [18]: p53 small molecule agonists, cell-based qHTS assay with rat liver microsomes: qHTS cell viability counter screen (AID 1963580). Note: nearly all actives have a fitted effect of over 45% in size. The procedure, abridged: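 After the beta-lactamase ratio was read, CellTiter-Glo was added to the same wells and luminescence measured at 30 min; cells had been treated 16 h at 37 C with compounds, rat liver microsomes and NADPH (0.5 mg/mL final each).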

The values that follow come from PubChem BioAssay (Tox21).

Where “and” joins values, the source holds several entries; their conditions need not be identical. Equal values may be shown once. Records with an inconclusive call do not appear. Where a structure was tested more than once in an assay, its records may differ in their call. Calls of active or inactive are those of the source. Unless noted, calls come from the whole dose curve.
% is set by controls: 0 for no effect and ±100 for the full control effect.

Sequence of Muscarinic acetylcholine receptor M1 (Homo sapiens) (P11229 whole entry, looked up): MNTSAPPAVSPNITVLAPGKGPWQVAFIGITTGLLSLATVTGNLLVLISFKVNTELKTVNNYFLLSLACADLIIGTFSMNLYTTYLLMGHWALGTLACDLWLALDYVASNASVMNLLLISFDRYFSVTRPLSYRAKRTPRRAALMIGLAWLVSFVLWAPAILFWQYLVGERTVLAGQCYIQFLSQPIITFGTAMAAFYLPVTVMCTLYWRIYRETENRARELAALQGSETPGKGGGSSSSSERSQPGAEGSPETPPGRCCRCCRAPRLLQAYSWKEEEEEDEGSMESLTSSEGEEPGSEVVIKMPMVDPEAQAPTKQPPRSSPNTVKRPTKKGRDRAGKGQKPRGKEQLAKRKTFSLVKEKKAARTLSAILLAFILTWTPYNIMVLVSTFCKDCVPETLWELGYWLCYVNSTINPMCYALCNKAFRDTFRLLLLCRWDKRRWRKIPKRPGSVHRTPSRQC
Sequence of KiSS-1 receptor (Homo sapiens) (Q969F8 whole entry, looked up): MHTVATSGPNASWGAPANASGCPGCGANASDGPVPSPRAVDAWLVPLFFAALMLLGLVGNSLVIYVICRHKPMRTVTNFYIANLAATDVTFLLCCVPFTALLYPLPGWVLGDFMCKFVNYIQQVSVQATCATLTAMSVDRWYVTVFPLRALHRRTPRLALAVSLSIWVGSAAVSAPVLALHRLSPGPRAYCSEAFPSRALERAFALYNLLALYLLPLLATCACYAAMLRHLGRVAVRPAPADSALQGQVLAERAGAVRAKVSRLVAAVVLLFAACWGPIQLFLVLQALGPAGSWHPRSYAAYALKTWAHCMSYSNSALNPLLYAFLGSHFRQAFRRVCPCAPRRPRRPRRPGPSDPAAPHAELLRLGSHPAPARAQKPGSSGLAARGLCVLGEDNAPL
Sequence of Beta-2 adrenergic receptor (Homo sapiens) (P07550 whole entry, looked up): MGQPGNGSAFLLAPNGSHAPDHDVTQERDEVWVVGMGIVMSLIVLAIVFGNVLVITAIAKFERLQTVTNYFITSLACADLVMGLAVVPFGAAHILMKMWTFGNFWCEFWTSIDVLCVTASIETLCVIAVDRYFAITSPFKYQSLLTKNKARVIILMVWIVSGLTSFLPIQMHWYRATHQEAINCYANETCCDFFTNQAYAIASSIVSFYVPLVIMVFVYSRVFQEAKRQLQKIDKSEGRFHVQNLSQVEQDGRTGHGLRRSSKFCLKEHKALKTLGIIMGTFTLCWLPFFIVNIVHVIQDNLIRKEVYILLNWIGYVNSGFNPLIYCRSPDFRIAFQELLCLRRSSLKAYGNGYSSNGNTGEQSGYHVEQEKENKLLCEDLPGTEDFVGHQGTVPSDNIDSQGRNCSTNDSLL
Sequence of Gonadotropin-releasing hormone receptor (Homo sapiens) (P30968 whole entry, looked up): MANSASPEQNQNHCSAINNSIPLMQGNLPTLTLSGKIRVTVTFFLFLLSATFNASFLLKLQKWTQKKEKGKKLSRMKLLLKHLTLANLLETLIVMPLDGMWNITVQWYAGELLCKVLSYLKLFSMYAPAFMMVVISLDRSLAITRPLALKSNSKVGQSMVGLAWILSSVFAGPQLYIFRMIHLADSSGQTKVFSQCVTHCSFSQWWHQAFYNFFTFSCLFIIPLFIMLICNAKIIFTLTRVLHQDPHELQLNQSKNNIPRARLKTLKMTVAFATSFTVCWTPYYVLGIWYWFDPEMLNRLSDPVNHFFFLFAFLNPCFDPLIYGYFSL
Sequence of D(2) dopamine receptor (Homo sapiens) (P14416 whole entry, looked up): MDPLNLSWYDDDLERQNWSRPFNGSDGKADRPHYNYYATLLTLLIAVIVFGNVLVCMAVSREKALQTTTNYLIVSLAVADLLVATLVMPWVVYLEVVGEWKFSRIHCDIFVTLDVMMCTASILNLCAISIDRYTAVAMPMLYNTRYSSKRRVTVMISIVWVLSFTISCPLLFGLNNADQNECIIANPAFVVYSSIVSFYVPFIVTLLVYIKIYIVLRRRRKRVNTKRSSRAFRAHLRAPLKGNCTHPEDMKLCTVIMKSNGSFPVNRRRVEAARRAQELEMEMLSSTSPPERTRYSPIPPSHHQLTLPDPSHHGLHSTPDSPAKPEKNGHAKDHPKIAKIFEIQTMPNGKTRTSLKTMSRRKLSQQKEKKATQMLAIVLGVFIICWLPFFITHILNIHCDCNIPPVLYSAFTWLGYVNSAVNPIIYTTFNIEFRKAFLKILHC
Sequence of 5-hydroxytryptamine receptor 2A (Homo sapiens) (P28223 whole entry, looked up): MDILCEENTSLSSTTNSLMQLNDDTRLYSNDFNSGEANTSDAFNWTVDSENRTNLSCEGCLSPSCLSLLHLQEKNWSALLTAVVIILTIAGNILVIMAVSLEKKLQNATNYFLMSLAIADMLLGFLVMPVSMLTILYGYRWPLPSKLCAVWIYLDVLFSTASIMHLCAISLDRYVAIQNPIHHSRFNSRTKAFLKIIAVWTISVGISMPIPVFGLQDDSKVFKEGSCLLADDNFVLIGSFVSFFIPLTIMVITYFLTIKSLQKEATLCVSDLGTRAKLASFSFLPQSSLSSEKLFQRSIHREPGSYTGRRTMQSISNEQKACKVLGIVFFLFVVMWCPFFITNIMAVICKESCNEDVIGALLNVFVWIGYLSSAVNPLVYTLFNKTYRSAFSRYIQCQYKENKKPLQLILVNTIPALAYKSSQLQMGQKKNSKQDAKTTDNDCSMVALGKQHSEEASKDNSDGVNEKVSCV

`O=C(CCCN1CCC(O)(c2ccc(Cl)cc2)CC1)c1ccc(F)cc1`: the Potency result in test [1], in test [2], in [3], in [4], in [5] and in [6] was “inactive” each time. The Potency result in test [7], in test [8] and in test [9] was “inactive” in each case.

Consider `N[C@@H](Cc1ccc(O)cc1)C(=O)O`, for which, in test [1], the activity change was -0.862% [at 5.22 µM, stronger effect = higher value] (inactive). Also, the activation in test [2] was 0.301% [at 6.97 µM] (inactive); in [3], 1.73% [at 5.23 µM] (inactive); in test [11], 0.614% [at 7.02 µM] (inactive); in test [13], 0.14% [at 6.97 µM] (inactive); in [6] it was -0.513% [at 8.39 µM] (inactive). The activity change, negative = cytotoxicity in [4] was 14.2% [at 5.99 µM] (inactive). Besides, the activity, negative = inhibition in [10] is 17.7% [at 5.62 µM] (inactive); in [12] it was -1.5% [at 5.58 µM] (inactive). Besides, the activity change, negative = inhibition was -0.134% [at 8.39 µM] (inactive) in test [8] and 0.318% [at 8.38 µM] (inactive) in test [14].

As to `COC(=O)C1=C(C)NC(C)=C(C(=O)OC)C1c1ccccc1[N+](=O)[O-]`, the Potency entry in [1], in test [2], in test [3], in [4], in test [5] and in [6] was “inactive” in each case. Further, the Potency entry in [8] and in [15] was “inactive” in each case. Moreover, in [14], the Potency was 68.7 µM (active) and inactive.

In the case of `CC(C)c1c(C(=O)Nc2ccccc2)c(-c2ccccc2)c(-c2ccc(F)cc2)n1CC[C@@H](O)C[C@@H](O)CC(=O)O`, the Potency result in test [1], in test [2], in test [3], in test [4], in test [8] and in test [15] was “inactive” in each case.

Take `CN1[C@@H]2CC[C@@H]1CC(OC(=O)C(CO)c1ccccc1)C2` (some centres not stated): the Potency result in test [1], in [2], in test [3], in [6], in test [7] and in test [8] was “inactive” in each case. In addition, the Potency entry in test [14] was “inactive”.

With `OCCN1CCN(CC/C=C2/c3ccccc3Sc3ccc(C(F)(F)F)cc32)CC1`, the Potency result in test [1], in [2], in [16], in test [17], in [18] and in test [4] was “inactive” throughout. Moreover, the Potency entry in test [5], in test [13] and in test [8] was “inactive” in each case. The Potency in test [10] was 130 nM (active); in test [12], 3650 nM (active); in test [14] it was 168 nM (active).

Turning to `CN1[C@@H]2CC[C@H]1CC(OC(=O)C(CO)c1ccccc1)C2` (some centres not stated), the Potency entry in [1], in test [2], in [3], in [6], in [7] and in [8] was “inactive” throughout. Besides, the Potency result in test [15] and in [14] was “inactive” in each case.

As to `O=C1CN(/N=C/c2ccc([N+](=O)[O-])o2)C(=O)N1`, the Potency entry in test [1], in test [2], in [3], in test [4], in test [8] and in test [9] was “inactive” in each case. Besides, the Potency entry in test [14] was “inactive”. In addition, the Potency result in test [15] is “inactive and 68.6 µM (active)”.

Take `Cc1ccccc1`: the Potency result in [1], in [2], in test [3], in [10], in [11] and in test [12] was “inactive” each time. Further, the Potency result in test [13], in [6], in test [7], in test [8], in test [15] and in [14] was “inactive” in each case.
